SMILES strings stand for the structures. Where “and” joins values, the source holds several entries; their conditions need not be identical. Equal values may be shown once. The panel holds about 79,000 compounds, 15% with a hit somewhere; the sample as a whole holds those more often. A structure can be active in one record and inactive in another. Calls of active or inactive are those of the source. No stated cut-off is given here; in the data, active means growth inhibition above about 70%; inactive means the rest.

Test [1] can be described thus: NCI Yeast Anticancer Drug Screen. Data for the rad50 strain (AID 155).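 Further: 0% = growth of vehicle-only cultures of the same strain.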 The note with it: S. cerevisiae rad50 strain growth inhibition, stronger effect = higher value. The procedure, abridged: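 Relative growth inhibition (compound vs vehicle) was measured in yeast with a defined repair-gene alteration.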
Test [2] is described as follows: NCI Yeast Anticancer Drug Screen. Data for the mec2-1 strain (AID 157). The note with it: S. cerevisiae mec2-1 strain, stronger effect = higher value. In short, it runs like this: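 Using mec2-1 yeast: add compound, measure growth, express inhibition versus vehicle-treated cultures.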
A short description of test [3]: NCI Yeast Anticancer Drug Screen. Data for the sgs1 mgt1 strain (AID 161).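 Further: 0% = growth of cultures given vehicle only.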 The note with it: S. cerevisiae sgs1 mgt1 strain, stronger effect = higher value. The procedure, abridged: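 Growth of a repair-deficient yeast mutant was monitored after compound treatment and expressed as inhibition relative to vehicle-treated cultures.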
The nature of test [4]: NCI Yeast Anticancer Drug Screen. Data for the cln2 rad14 strain (AID 165).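 Further: 0% = growth equal to vehicle treated cultures.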 The note with it: S. cerevisiae cln2 rad14 strain, stronger effect = higher value. The procedure, abridged: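 Yeast strain cln2 rad14, bearing defects in cell cycle control and DNA repair, serves as the test system; values reflect growth inhibition compared with vehicle.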
Test [5] is described as follows: NCI Yeast Anticancer Drug Screen. Data for the bub3 strain (AID 167). The note with it: S. cerevisiae bub3 mutant strain, stronger effect = higher value. In short, it runs like this: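 Screening used yeast with an engineered genetic alteration affecting cell cycle control. Compound-exposed cultures were compared with vehicle cultures, and reduced growth was taken as inhibition.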

The nature of test [6]: NCI Yeast Anticancer Drug Screen. Data for the mlh1 rad18 strain (AID 175). The note with it: S. cerevisiae mlh1 rad18 strain growth inhibition, stronger effect = higher value. In short, it runs like this: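 Steps: expose repair-defective yeast to compound; measure growth; express inhibition against vehicle-treated controls.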
Where [7] appears, read: at 5.0 µM (retest, dose inferred, filed as 0.5).
[8] abbreviates: at 50.0 µM (retest, dose inferred, filed as 5.0).

Regarding `O=[N+]([O-])c1cc(S(=O)(=O)F)ccc1S`, the growth inhibition in test [1] (setting [7]) is -76% (inactive); in test [1] (setting [8]), 89% (active); in test [1] (at 50.0 µM), 91.2% (active); in test [2] (setting [7]) it was -32% (inactive); in test [2] (setting [8]), 93% (active); in test [2] (at 50.0 µM), 77.5% (active). Also, the growth inhibition in test [3] (setting [7]) is -34% (inactive); in test [3] (setting [8]), 88% (active); in test [3] (at 50.0 µM), 88.9% (active); in test [4] (setting [7]) it was -40% (inactive); in test [4] (setting [8]) it was 90% (active); in test [4] (at 50.0 µM) it was 86.7% (active). Also, the growth inhibition in test [5] (setting [7]) is -59% (inactive); in test [5] (setting [8]), 90% (active); in test [5] (at 50.0 µM), 91.8% (active); in test [6] (setting [7]), -103% (inactive); in test [6] (setting [8]), 92% (active); in test [6] (at 50.0 µM), 95.8% (active).
Take `Oc1cc(Cl)c(Cl)cc1Cl`: the growth inhibition in test [1] (setting [7]) was 30% (inactive); in test [1] (setting [8]), 98% (active); in test [1] (at 50.0 µM), 98.5% (active) and 53% (inactive); in test [2] (setting [7]) it was 12% (inactive); in test [2] (setting [8]), 99% (active); in test [2] (at 50.0 µM) it was 98.8% (active) and 98.6% (active). For the same compound, the growth inhibition in test [3] (setting [7]) is 17% (inactive); in test [3] (setting [8]), 99% (active); in test [3] (at 50.0 µM) it was 99.1% (active) and -3.1% (inactive); in test [4] (setting [7]), 0% (inactive); in test [4] (setting [8]), 99% (active); in test [4] (at 50.0 µM), 97.5% (active) and 96.4% (active). Besides, the growth inhibition in test [5] (setting [7]) is -2% (inactive); in test [5] (setting [8]), 99% (active); in test [5] (at 50.0 µM), 98.1% (active) and 97.2% (active); in test [6] (setting [7]) it was 18% (inactive); in test [6] (setting [8]) it was 100% (active); in test [6] (at 50.0 µM), 98.8% (active) and 52.5% (inactive).
With `CC(=O)C(CN(C(C)C)C(C)C)C(c1ccccc1)c1c(O)c2ccccc2oc1=O` (configuration not stated), the growth inhibition is 17% (inactive) in test [1] (setting [7]); 17% (inactive) in test [1] (setting [8]); 72% (active) in test [1] (at 50.0 µM); 11% (inactive) in test [2] (setting [7]); 11% (inactive) in test [2] (setting [8]); 47.4% (inactive) in test [2] (at 50.0 µM). For the same compound, the growth inhibition in test [3] (setting [7]) was 8% (inactive); in test [3] (setting [8]), 8% (inactive); in test [3] (at 50.0 µM), 58.7% (inactive); in test [4] (setting [7]), -3% (inactive); in test [4] (setting [8]), -3% (inactive); in test [4] (at 50.0 µM), 58% (inactive). The growth inhibition was 13% (inactive) in test [5] (setting [7]); 13% (inactive) in test [5] (setting [8]); 70.3% (active) in test [5] (at 50.0 µM); 12% (inactive) in test [6] (setting [7]); 12% (inactive) in test [6] (setting [8]); 70.1% (active) in test [6] (at 50.0 µM).
Take `ClC1=NSSC1(Cl)Cl`: the growth inhibition was 16% (inactive) in test [1] (setting [7]); 96% (active) in test [1] (setting [8]); 90.4% (active) in test [1] (at 50.0 µM); 16% (inactive) in test [2] (setting [7]); 99% (active) in test [2] (setting [8]); 92.5% (active) in test [2] (at 50.0 µM). For the same compound, the growth inhibition in test [3] (setting [7]) was 18% (inactive); in test [3] (setting [8]), 99% (active); in test [3] (at 50.0 µM), 91.2% (active); in test [4] (setting [7]), 20% (inactive); in test [4] (setting [8]), 78% (active); in test [4] (at 50.0 µM), 87.7% (active). Moreover, the growth inhibition in test [5] (setting [7]) is 21% (inactive); in test [5] (setting [8]) it was 99% (active); in test [5] (at 50.0 µM) it was 90.3% (active); in test [6] (setting [7]) it was 17% (inactive); in test [6] (setting [8]), 90% (active); in test [6] (at 50.0 µM), 92.2% (active).
Consider `O=S(=O)(c1ccccc1)N1C2C3CCC(CC3)C21` (configuration not stated), for which the growth inhibition is -1% (inactive) in test [1] (setting [7]); -4% (inactive) in test [1] (setting [8]); 1.2% (inactive) in test [1] (at 50.0 µM); -11% (inactive) in test [2] (setting [7]); -16% (inactive) in test [2] (setting [8]); 2.75% (inactive) in test [2] (at 50.0 µM). For the same compound, the growth inhibition is -3% (inactive) in test [3] (setting [7]); -32% (inactive) in test [3] (setting [8]); 23% (inactive) in test [3] (at 50.0 µM); -1% (inactive) in test [4] (setting [7]); 3% (inactive) in test [4] (setting [8]); 7.65% (inactive) in test [4] (at 50.0 µM). Also, the growth inhibition was 14% (inactive) in test [5] (setting [7]); 96% (active) in test [5] (setting [8]); 76.6% (active) in test [5] (at 50.0 µM); -13% (inactive) in test [6] (setting [7]); -5% (inactive) in test [6] (setting [8]); 1.5% (inactive) in test [6] (at 50.0 µM).
Regarding `CS/C([S-])=N/N=C(C)C.CS/C([S-])=N/N=C(C)C.[Ni+2]`, the growth inhibition is 34% (inactive) in test [1] (setting [7]); 94% (active) in test [1] (setting [8]); 93.8% (active) in test [1] (at 50.0 µM); 19% (inactive) in test [2] (setting [7]); 96% (active) in test [2] (setting [8]); 57% (inactive) in test [2] (at 50.0 µM). The growth inhibition in test [3] (setting [7]) was 28% (inactive); in test [3] (setting [8]), 97% (active); in test [3] (at 50.0 µM), 83.7% (active); in test [4] (setting [7]), 11% (inactive); in test [4] (setting [8]) it was 89% (active); in test [4] (at 50.0 µM), -13.8% (inactive). Also, the growth inhibition in test [5] (setting [7]) is 72% (active); in test [5] (setting [8]) it was 96% (active); in test [5] (at 50.0 µM) it was 79.8% (active); in test [6] (setting [7]) it was 72% (active); in test [6] (setting [8]) it was 97% (active); in test [6] (at 50.0 µM), 74.8% (active).
On to `CC(=O)Nc1ccccc1[As](O[As](c1ccccc1)c1ccccc1NC(C)=O)c1ccccc1` (configuration not stated), for which the growth inhibition was 39% (inactive) in test [1] (setting [7]); 99% (active) in test [1] (setting [8]); 99.5% (active) in test [1] (at 50.0 µM); 24% (inactive) in test [2] (setting [7]); 100% (active) in test [2] (setting [8]); 99.6% (active) in test [2] (at 50.0 µM). In addition, the growth inhibition in test [3] (setting [7]) was 66% (inactive); in test [3] (setting [8]) it was 100% (active); in test [3] (at 50.0 µM), 99.5% (active); in test [4] (setting [7]), 37% (inactive); in test [4] (setting [8]) it was 99% (active); in test [4] (at 50.0 µM), 99.4% (active). For the same compound, the growth inhibition in test [5] (setting [7]) is 11% (inactive); in test [5] (setting [8]), 100% (active); in test [5] (at 50.0 µM) it was 99.5% (active); in test [6] (setting [7]) it was 53% (inactive); in test [6] (setting [8]) it was 99% (active); in test [6] (at 50.0 µM), 99.5% (active).
Turning to `CCCCCCCCCCCCNCCc1ccccc1`, the growth inhibition in test [1] (setting [7]) is 99% (active); in test [1] (setting [8]) it was 99% (active); in test [1] (at 50.0 µM), 98.2% (active); in test [2] (setting [7]), 99% (active); in test [2] (setting [8]) it was 98% (active); in test [2] (at 50.0 µM) it was 98.8% (active). Besides, the growth inhibition in test [3] (setting [7]) is 99% (active); in test [3] (setting [8]), 98% (active); in test [3] (at 50.0 µM) it was 98.9% (active); in test [4] (setting [7]), 99% (active); in test [4] (setting [8]) it was 98% (active); in test [4] (at 50.0 µM) it was 98% (active). The growth inhibition in test [5] (setting [7]) is 99% (active); in test [5] (setting [8]) it was 98% (active); in test [5] (at 50.0 µM), 98.2% (active); in test [6] (setting [7]), 99% (active); in test [6] (setting [8]) it was 98% (active); in test [6] (at 50.0 µM), 98.8% (active).
In the case of `CCNC(C)(C)C(SS)c1ccc(Br)cc1` (configuration not stated), the growth inhibition in test [1] (setting [7]) is 6% (inactive); in test [1] (setting [8]), 10% (inactive); in test [1] (at 50.0 µM) it was 66.3% (inactive); in test [2] (setting [7]), 2% (inactive); in test [2] (setting [8]), -3% (inactive); in test [2] (at 50.0 µM), 57.1% (inactive). The growth inhibition in test [3] (setting [7]) was -3% (inactive); in test [3] (setting [8]), 18% (inactive); in test [3] (at 50.0 µM), 73.8% (active); in test [4] (setting [7]), 25% (inactive); in test [4] (setting [8]) it was 33% (inactive); in test [4] (at 50.0 µM) it was 34.9% (inactive). Moreover, the growth inhibition in test [5] (setting [7]) is -15% (inactive); in test [5] (setting [8]), 17% (inactive); in test [5] (at 50.0 µM) it was 84.8% (active); in test [6] (setting [7]) it was -21% (inactive); in test [6] (setting [8]), 20% (inactive); in test [6] (at 50.0 µM) it was 78.6% (active).

Source of the values: PubChem BioAssay (NCI).
